Results filed as inconclusive are left out. Calls of active or inactive are those of the source. Calls follow the shape of the dose curve; as a rule, active = well fitted inhibition curve with a large enough effect; inconclusive = small, poorly fitted or top-dose-only effect; inactive = no such curve, though single readings can be large or run the other way.
Assay: qHTS Screen of the MIPE 4.0 Collection Against Ewings Sarcoma (EW8) (AID 1259255); also: nearly all actives have a fitted effect of over 35% in size;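 as to viability: 100% = DMSO-treated cells and 0% = medium-only wells without cells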
Settings: EW8 Ewing sarcoma viability, CellTiter-Glo, 48 h; series mostly up to 45.8 µM; viability: at the top concentration
Description: There is a large unmet medical need for treatments for Ewing sarcoma, a pediatric sarcoma. We sought to identify compounds that inhibited Ewing sarcoma cells in vitro with the goal to then test promising drugs in two drug combinations in vitro to look for synergistic drug combinations. Promising combinations would then proceed to additional validation, including in vivo testing.
Using the NCATS developed oncology compound library called the Mechanism of Interrogation Plate (MIPE), four Ewing sarcoma cell lines were evaluated (TC32, TC71, RDES, EW8). Compounds, in a 12-point titration series, were incubated with cells for 48 hours and the read out was cell viability (CellTiter-Glo from Promega). These initial experiments were used to select appropriate concentrations of each single agent for subsequent two-drug matrix combinations such that the concentrations in the matrices would span both activity and non-activity.
Cells, in the log phase of growth, were seeded in 5 uL of RPMI plus 5% FBS, […] L-glutamine, 100 U/ml penicillin and 100 ug/ml streptomycin into 1536-well solid-bottom white tissue culture treated Greiner Bio One Plates (789173-F) using a MultiDrop Combi (Thermofisher Scientific) dispenser and a small sterile cassette. One column was media alone to be used as a :"no cells" control. The plates were then covered with sterilized stainless steel gasketed lids from Kalypsys. After allowing cells to attach for 4 hours, 23 nL of test compound or control (negative control DMSO and positive control 9.2 uM Bortezomib-final) were added from a 1536-well polypropylene compound source plate to each well using a 1536 head pin tool from Kalypsys. Cells were then incubated for 48 hours at 37C, 95% relative humidity and 5% CO2. After 48 hours, plates were removed from the incubator and 3 uL of CellTiter-Glo (Promega) was added using an Aurora Flying Reagent Dispenser Bioraptor. Plates were incubated at room temperature for 10 minutes prior to reading the luminescence on the Viewlux (PerkinElmer). The relative luciferase units are used to calculate the percent activity using the activity of DMSO in the cells and no cells columns for normalization of no inhibition and full inhibition respectively.
Potency is read from the fitted curve at half-maximal effect.

| Compound | Potency | viability |
| --- | --- | --- |
| Cc1cc(-c2ccc(CC(=O)Nc3ccc(-c4cccnc4)cc3)cc2)ccn1 | 18.7 µM (active) | – |
| O=C1CCc2cc(OCCCCc3nnnn3C3CCCCC3)ccc2N1 | – | 113% (inactive) |
| O=C1[C@H](Cc2ccc(O)cc2)N2C(=O)CCN(C(=O)NCc3ccccc3)[C@H]2CN1Cc1cccc2ccccc12 | 2.64 µM (active) | – |
| Cc1c(CCOc2ccc(C(=O)O)cc2)c2cc(Cl)ccc2n1C(c1ccccc1)c1ccccc1 | 14.8 µM (active) | – |
| CCn1c(-c2nonc2N)nc2c(C#CC(C)(C)O)ncc(OC[C@H]3CCCNC3)c21 | 23.5 µM (active) | – |
| O=c1n(CCCN2CCN(c3cccc(Cl)c3)CC2)nc2ccccn12 | – | 107% (inactive) |
| Cc1n[nH]c(C)c1Cc1sc2c(c1C(=O)N1C[C@H](O)CO1)c(=O)n(C)c(=O)n2CC(C)C | – | 97.9% (inactive) |
| CS(=O)(=O)c1cccc(CNc2nc(Nc3ccc4c(c3)CCC(=O)N4)ncc2C(F)(F)F)c1 | 13.2 µM (active) | – |
| O=C(Nc1nc2ccccc2n1CCN1CCOCC1)c1cccc([N+](=O)[O-])c1 | 20.9 µM (active) | – |
| CCCC(CCC)C(=O)O | – | 111% (inactive) |
| Clc1cccc(Cl)c1NC1=NCCN1 | – | 126% (inactive) |
| CC(C)(C)NCC(O)c1ccc(O)c(CO)c1 (stereo not given) | – | 124% (inactive) |
| COc1nc(-c2ccc3c(c2)OCO3)n(-c2ccc(NC(=O)CSc3ccccc3)cc2)n1 | – | 102% (inactive) |
| Cc1cc([C@@H](C)Nc2ccccc2C(=O)O)c2nc(N3CCOCC3)cc(=O)n2c1 | 42.9 µM (active) | – |
| NC(=O)c1ccc(-c2nc(-c3ccc4c(c3)OCO4)c(-c3ccccn3)[nH]2)cc1 | 16.6 µM (active) | – |
| O=S(=O)(N=Cc1c(O)ccc2ccccc12)c1cccs1 | 7.43 µM (active) | – |
| CCOc1cc(N2CCC(O)CC2)ccc1Nc1ncc2c(n1)N(C)c1ccccc1C(=O)N2C | 23.5 µM (active) | – |
| CCC(C)N(C)C(=O)c1cc2ccccc2c(-c2ccccc2Cl)n1 (stereo not given) | – | 95% (inactive) |
| COc1ccc(CC2=NN3C([C@@H](CCc4ccccc4)[C@@H](C)O)=NC(C)C3C(=O)N2)cc1OC (stereo not given in full) | – | 111% (inactive) |
| COc1ccc(-c2ccc3c(N4CCOCC4)nc(N4C[C@@H](C)O[C@@H](C)C4)nc3n2)cc1CO | 0.662 µM (active) | – |

| Compound | Potency | viability |
| --- | --- | --- |
| COc1ccccc1-c1cccc(-c2c(O)c3cc(C#N)c(Cl)cc3[nH]c2=O)c1 | 30.3 µM (active) | – |
| CCn1cc(C(=O)O)c(=O)c2cc(F)c(N3CCNC(C)C3)c(F)c21 (stereo not given) | – | 113% (inactive) |
| O=C(C=Cc1ccc(/C=C/C(=O)Nc2ccc(C3=NCCN3)cc2)cc1)Nc1ccc(C2=NCCN2)cc1 | – | 97% (inactive) |
| CCN(c1ccccc1)c1cc(NC)[n+](C)c(C)n1 | – | 108% (inactive) |
| Cn1c(=O)c(F)c(Nc2ccc(I)cc2F)c2c(=O)n(C[C@@H](O)CO)cnc21 | – | 89.2% (inactive) |
| Cc1cnc(NC(=O)C2=C(O)c3ccccc3S(=O)(=O)N2C)s1 | – | 112% (inactive) |
| CCn1c(-c2nonc2N)nc2cnc(Oc3cccc(NC(=O)c4ccc(OCCN5CCOCC5)cc4)c3)cc21 | 11.8 µM (active) | – |
| COc1ccc2c3n(c(=NC(=O)c4cccnc4)nc2c1OC)CCN3 | 20.9 µM (active) | – |
| N#Cc1ccc(C(c2ccc(C#N)cc2)n2cncn2)cc1 | 20.9 µM (active) | – |
| CCc1cc(Nc2nccc(-c3c(-c4ccc(OC)c(C(=O)Nc5c(F)cccc5F)c4)nc4ccccn34)n2)c(OC)cc1N1CCC(N2CCN(S(C)(=O)=O)CC2)CC1 | 18.7 µM (active) | – |
| O=C(O)COCCN1CCN(C(c2ccccc2)c2ccc(Cl)cc2)CC1 (stereo not given) | – | 113% (inactive) |
| C[C@H](NC(=O)Cc1cc(F)cc(F)c1)C(=O)N[C@@H]1C(=O)N(C)c2ccccc2-c2ccccc21 | 11.8 µM (active) | – |
| CC[C@@H](C)[C@H](NC(=O)[C@H](CC1CCCCC1)NC(=O)c1ccno1)C(=O)N1CCC2(CCc3ccccc32)CC1 | – | 112% (inactive) |
| Cc1c(C)c2c(c(C)c1O)CCC(C)(COc1ccc(CC3SC(=O)NC3=O)cc1)O2 (stereo not given) | – | 103% (inactive) |
| Cc1cc(Nc2nc(N[C@@H](C)c3ncc(F)cn3)ncc2Cl)n[nH]1 | 26.4 µM (active) | – |
| CCOc1ccc(Cc2cc([C@@H]3O[C@H](CO)[C@@H](O)[C@H](O)[C@@H]3O)ccc2Cl)cc1 | – | 106% (inactive) |
| Cc1cc(C=c2sc3nc4ccccc4n3c2=O)c(C)n1-c1ccccc1 | – | 98.5% (inactive) |
| Cn1cnc2c(F)c(Nc3ccc(Br)cc3Cl)c(C(=O)NOCCO)cc21 | 2.64 µM (active) | – |
| OCCn1cc(-c2cnc3nnn(Cc4ccc5ncccc5c4)c3n2)cn1 | – | 115% (inactive) |
| CC1(C)SCCN(S(=O)(=O)c2ccc(OCC#CCO)cc2)[C@@H]1C(=O)NO | – | 95.5% (inactive) |
